Test results from PubChem BioAssay (NCATS).
Where “and” joins values, the source holds several entries; their conditions need not be identical. Equal values may be shown once. Records with an inconclusive call do not appear. A call without a number means that no potency is given here. The source holds several records for some structures; these can differ, active in one and inactive in another. Calls of active or inactive are those of the source. Unless noted, the call rests on the fitted dose curve; in most records, active means well fitted curve in the direction sought with a large enough effect; inconclusive means small, poorly fitted or top-dose-only effect, or another doubt; inactive means no such curve, though single readings can be large; an effect the other way counts as inactive or inconclusive.

How the values were obtained:
[1] = qHTS assay for small molecule antagonists of peroxisome proliferator-activated receptor delta signaling (AID 588535); settings: HEK293T PPARd-UAS-bla, beta-lactamase FRET ratio, 18 h; 460 nm channel;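 further: cells co-treated with a PPAR-delta agonist as stimulator during compound exposure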
How it was run: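 Beta-lactamase reporter read-out (405 nm excitation, 460/530 nm emission) after CCF4 loading for 2 hrs at RT. HEK293T PPAR-delta-UAS-bla cells, 2% charcoal/dextran FBS, compounds for 18 hrs at 37 C. Hill fit gave IC50 and efficacy.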

[2] = target: Peroxisome proliferator-activated receptor gamma (Homo sapiens) (UniProt P37231); experiment: qHTS assay for small molecule agonists of peroxisome proliferator-activated receptor gamma signaling (AID 588536; active means well fitted curve in the direction sought with a large enough effect in the signal ratio, with a control signal flat, not every such curve was filed as active; the % refers to the signal ratio); settings: HEK293 PPARg-UAS-bla, beta-lactamase ratio, 16 h, percent of rosiglitazone response, DMSO as zero; series mostly up to 76.7 µM
Sequence of Peroxisome proliferator-activated receptor gamma (Homo sapiens) (P37231 whole entry, looked up): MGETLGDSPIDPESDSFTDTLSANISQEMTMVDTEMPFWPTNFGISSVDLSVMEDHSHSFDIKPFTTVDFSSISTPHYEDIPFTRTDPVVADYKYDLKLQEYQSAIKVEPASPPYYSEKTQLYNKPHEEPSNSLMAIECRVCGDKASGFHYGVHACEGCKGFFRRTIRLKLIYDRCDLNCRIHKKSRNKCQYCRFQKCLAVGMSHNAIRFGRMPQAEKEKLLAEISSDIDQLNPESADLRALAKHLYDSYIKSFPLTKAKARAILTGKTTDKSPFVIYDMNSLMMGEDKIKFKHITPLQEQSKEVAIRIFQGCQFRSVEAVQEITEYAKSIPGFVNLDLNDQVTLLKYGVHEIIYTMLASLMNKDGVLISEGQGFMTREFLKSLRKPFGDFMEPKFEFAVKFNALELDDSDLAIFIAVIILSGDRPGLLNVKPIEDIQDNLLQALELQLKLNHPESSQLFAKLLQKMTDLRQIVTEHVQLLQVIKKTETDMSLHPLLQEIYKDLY
How it was run: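 Beta-lactamase reporter read-out: CCF4 fluorescence (ex 405, em 460/530 nm) after 2 h at RT. HEK293 GeneBLAzer cells were treated for 16 h at 37 C. Hill fits gave EC50 and efficacy versus 2 uM rosiglitazone (100%) and DMSO (0%).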

[3] = target: Peroxisome proliferator-activated receptor gamma (Homo sapiens) (UniProt P37231); experiment: qHTS assay for small molecule antagonists of peroxisome proliferator-activated receptor gamma signaling (AID 588537; active means well fitted inhibition curve with a large enough effect in the signal ratio, with a control signal flat, not every such curve was filed as active; the % refers to the signal ratio; further: potency means the concentration at half of the fitted maximal effect); settings: HEK293 PPARg-UAS-bla, beta-lactamase ratio, antagonist mode; series mostly up to 76.8 µM
How it was run: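 Read-out: CCF4 fluorescence (ex 405, em 460/530 nm) after 2 h at RT. Cells were HEK293 carrying a UAS-bla reporter and treated 16 h at 37 C with compound plus rosiglitazone (50 nM final). Normalized to rosiglitazone and DMSO.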

[4] = target: Vitamin D3 receptor (Homo sapiens) (UniProt P11473); experiment: qHTS assay for small molecule antagonists of vitamin D receptor signaling (AID 588541; calls by dose curve;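 further: receptor activated by calcitriol during compound treatment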); settings: HEK293T VDR-UAS-bla, beta-lactamase ratio, antagonist mode; series mostly up to 76.7 µM
Sequence of Vitamin D3 receptor (Homo sapiens) (P11473 whole entry, looked up): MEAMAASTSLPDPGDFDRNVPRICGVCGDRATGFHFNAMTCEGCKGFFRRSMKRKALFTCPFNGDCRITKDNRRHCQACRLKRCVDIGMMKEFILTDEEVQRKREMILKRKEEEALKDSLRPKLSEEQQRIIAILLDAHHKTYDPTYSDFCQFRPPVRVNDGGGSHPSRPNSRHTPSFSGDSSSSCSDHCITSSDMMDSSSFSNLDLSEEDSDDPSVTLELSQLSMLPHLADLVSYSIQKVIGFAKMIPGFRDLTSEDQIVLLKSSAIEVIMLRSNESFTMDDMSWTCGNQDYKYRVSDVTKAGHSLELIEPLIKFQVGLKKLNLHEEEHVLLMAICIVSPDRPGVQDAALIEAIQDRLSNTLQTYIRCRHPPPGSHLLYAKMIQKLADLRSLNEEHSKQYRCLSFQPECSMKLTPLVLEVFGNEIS
How it was run: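 VDR-UAS-bla HEK293T cells in 2% charcoal-stripped FBS were stimulated with 1-alpha,25-dihydroxyvitamin D3 (3 nM final) plus compound for 16 h at 37 C. The beta-lactamase CCF4 readout was normalized to 50 nM agonist and DMSO, and Hill fits gave IC50.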

[5] = target: Vitamin D3 receptor (Homo sapiens) (UniProt P11473); experiment: qHTS assay for small molecule agonists of vitamin D receptor signaling (AID 588543; calls by dose curve); settings: HEK293T VDR-UAS-bla, beta-lactamase ratio, 16 h; series mostly up to 76.8 µM
How it was run: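 Agonist-mode beta-lactamase reporter: HEK293T VDR-UAS-bla cells in charcoal-stripped 2% FBS, compound series 16 h 37 C, CCF4 2 h RT. EC50 from Hill fit, scaled against DMSO and 50 nM calcitriol control.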

[6] = qHTS assay for small molecule agonists of retinoid X receptor alpha signaling (AID 588544; calls by dose curve); settings: HEK293T RXRa-UAS-bla, beta-lactamase reporter, 18 h; 530 nm emission
[7] = target: Thyroid hormone receptor beta (Homo sapiens) (UniProt P10828); experiment: qHTS assay for small molecule agonists of thyroid hormone receptor beta signaling (AID 588545; calls by dose curve); settings: TR-UAS-bla GripTite HEK 293, beta-lactamase ratio, agonist mode, 18 h, percent of T3 response, DMSO as zero; series mostly up to 76.7 µM
Sequence of Thyroid hormone receptor beta (Homo sapiens) (P10828 whole entry, looked up): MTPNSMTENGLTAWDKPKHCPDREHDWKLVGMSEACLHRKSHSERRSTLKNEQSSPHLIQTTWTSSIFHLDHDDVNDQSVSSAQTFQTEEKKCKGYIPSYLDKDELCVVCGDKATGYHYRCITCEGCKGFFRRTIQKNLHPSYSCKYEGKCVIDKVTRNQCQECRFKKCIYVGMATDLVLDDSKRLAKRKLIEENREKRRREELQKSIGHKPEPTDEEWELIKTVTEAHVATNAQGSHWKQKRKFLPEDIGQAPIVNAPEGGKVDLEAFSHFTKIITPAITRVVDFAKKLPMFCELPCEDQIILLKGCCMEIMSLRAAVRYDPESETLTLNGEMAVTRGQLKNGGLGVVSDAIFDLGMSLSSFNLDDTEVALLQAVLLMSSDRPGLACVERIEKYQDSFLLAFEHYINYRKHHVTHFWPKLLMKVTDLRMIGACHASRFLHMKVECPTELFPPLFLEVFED
How it was run: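 Agonist activity was read as beta-lactamase CCF4 fluorescence (405 ex, 460/530 em), scaled between DMSO (0%) and 10 nM T3 (100%), then Hill-fitted for EC50 and efficacy. HEK 293 TR-UAS-bla cells in 2% charcoal/dextran FBS medium were exposed 18 h at 37 C.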

[8] = qHTS assay for small molecule antagonists of retinoid X receptor alpha signaling (AID 588546; active means well fitted inhibition curve with a large enough effect in the signal ratio, with a control signal flat, not every such curve was filed as active; the % refers to the signal ratio;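 further: cells stimulated with 9-cis-retinoic acid as agonist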); settings: HEK293T RXRa-UAS-bla, beta-lactamase ratio, antagonist mode; measured here: W530 green channel, cytotoxicity proxy
How it was run: (§1)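 Beta-lactamase reporter inhibition, read as CCF4 fluorescence ratio (ex 405, em 460/530 nm) after 2 h at RT. HEK293T UAS-bla cells, 2500/well, were stimulated with 9-cis-RA at 500 or 100 nM final alongside test compound for 18 h at 37 C.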

[9] = target: Retinoic acid receptor RXR-alpha (Homo sapiens) (UniProt P19793); experiment: as above; settings: HEK293T RXRa-UAS-bla, beta-lactamase ratio, antagonist mode
Sequence of Retinoic acid receptor RXR-alpha (Homo sapiens) (P19793 whole entry, looked up): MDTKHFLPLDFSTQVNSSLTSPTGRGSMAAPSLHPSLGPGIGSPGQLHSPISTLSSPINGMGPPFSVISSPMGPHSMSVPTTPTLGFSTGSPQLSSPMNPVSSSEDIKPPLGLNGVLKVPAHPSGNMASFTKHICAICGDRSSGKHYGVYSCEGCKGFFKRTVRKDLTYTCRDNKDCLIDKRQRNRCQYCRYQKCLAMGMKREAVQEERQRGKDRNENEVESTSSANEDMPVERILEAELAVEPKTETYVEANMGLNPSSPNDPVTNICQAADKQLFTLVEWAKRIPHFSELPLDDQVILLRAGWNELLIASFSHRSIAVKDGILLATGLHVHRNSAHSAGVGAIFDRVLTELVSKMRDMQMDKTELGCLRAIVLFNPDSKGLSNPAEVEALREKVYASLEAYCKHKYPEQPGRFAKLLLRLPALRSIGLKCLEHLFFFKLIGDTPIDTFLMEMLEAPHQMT
How it was run: as §1

[10] = target: Thyroid hormone receptor beta (Homo sapiens) (UniProt P10828); experiment: qHTS assay for small molecule antagonists of thyroid hormone receptor beta signaling (AID 588547; active means well fitted inhibition curve with a large enough effect in the signal ratio, with a control signal flat, not every such curve was filed as active; the % refers to the signal ratio;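 further: cells stimulated with 0.4 nM T3 agonist during compound exposure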); settings: TR-UAS-bla HEK293, beta-lactamase ratio, antagonist mode, 18 h
How it was run: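 TR-UAS-bla GripTite HEK293 cells in 2% charcoal/dextran FBS medium; compounds 0.59 nM to 92 uM with T3 at 0.4nM final, 18 h at 37 C. Beta-lactamase read by CCF4 fluorescence (460/530 nm); Hill fits gave IC50 and efficacy.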

[11] = target: Voltage-gated inwardly rectifying potassium channel KCNH2 (Homo sapiens) (UniProt Q12809); experiment: qHTS Assay for Small Molecule Inhibitors of the Human hERG Channel Activity (AID 588834); settings: U2OS BacMam hERG, FluxOR thallium flux fluorescence; series mostly up to 46.1 µM;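 further: lower thallium flux fluorescence means stronger hERG block; nearly all actives have a fitted effect of over 50% in size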; further: potency means the concentration at half of the fitted maximal effect
Sequence of Voltage-gated inwardly rectifying potassium channel KCNH2 (Homo sapiens) (Q12809 whole entry, looked up): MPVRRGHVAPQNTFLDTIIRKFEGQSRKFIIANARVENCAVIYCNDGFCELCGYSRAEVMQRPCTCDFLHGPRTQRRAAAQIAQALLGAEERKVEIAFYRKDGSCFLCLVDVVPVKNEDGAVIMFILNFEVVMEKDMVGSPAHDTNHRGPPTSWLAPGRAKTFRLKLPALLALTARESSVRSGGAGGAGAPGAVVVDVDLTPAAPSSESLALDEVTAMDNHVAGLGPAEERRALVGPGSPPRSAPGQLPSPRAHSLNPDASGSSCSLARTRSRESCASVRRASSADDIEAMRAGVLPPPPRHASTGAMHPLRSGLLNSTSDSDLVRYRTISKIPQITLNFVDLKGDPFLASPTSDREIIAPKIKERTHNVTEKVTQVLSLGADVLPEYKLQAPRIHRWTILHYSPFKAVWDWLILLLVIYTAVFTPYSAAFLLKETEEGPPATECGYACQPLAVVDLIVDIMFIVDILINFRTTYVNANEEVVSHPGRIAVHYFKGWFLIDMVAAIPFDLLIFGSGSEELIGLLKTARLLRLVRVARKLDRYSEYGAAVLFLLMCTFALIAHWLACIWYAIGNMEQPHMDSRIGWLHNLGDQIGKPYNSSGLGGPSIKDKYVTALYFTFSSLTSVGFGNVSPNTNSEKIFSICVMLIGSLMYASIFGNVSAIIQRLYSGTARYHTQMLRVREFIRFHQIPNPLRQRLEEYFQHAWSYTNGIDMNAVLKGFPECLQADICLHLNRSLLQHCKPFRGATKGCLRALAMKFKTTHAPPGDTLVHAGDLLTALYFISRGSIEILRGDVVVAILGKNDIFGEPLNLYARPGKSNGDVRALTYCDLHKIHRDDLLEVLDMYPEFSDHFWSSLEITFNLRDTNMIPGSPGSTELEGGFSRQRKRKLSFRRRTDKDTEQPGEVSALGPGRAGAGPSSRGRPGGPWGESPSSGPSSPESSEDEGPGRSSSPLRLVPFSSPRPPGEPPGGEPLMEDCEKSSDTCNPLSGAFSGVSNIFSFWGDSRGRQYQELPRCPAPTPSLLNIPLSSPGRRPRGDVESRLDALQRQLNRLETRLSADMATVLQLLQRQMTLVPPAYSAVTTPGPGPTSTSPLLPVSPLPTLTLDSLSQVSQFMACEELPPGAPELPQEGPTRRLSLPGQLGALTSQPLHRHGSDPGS
How it was run: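 hERG block measured as reduced thallium-dye (FluxOR) fluorescence after stimulation buffer addition, read over 2 min. Cells were hERG-BacMam-transduced U2OS exposed to compound ~10 min […]; concentration-response fitted with Hill equation for AC50.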

[12] = target: Luciferin 4-monooxygenase (Photinus pyralis) (UniProt P08659); experiment: Biochemical firefly luciferase enzyme assay for NPC (AID 624030);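 further: purified P. pyralis luciferase at 10 nM with luciferin and ATP substrate; nearly all actives have a fitted effect of over 70% in size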; settings: purified P. pyralis luciferase, luminescence, 5 min; series mostly up to 58.6 µM
Sequence of Luciferin 4-monooxygenase (Photinus pyralis) (P08659 whole entry, looked up): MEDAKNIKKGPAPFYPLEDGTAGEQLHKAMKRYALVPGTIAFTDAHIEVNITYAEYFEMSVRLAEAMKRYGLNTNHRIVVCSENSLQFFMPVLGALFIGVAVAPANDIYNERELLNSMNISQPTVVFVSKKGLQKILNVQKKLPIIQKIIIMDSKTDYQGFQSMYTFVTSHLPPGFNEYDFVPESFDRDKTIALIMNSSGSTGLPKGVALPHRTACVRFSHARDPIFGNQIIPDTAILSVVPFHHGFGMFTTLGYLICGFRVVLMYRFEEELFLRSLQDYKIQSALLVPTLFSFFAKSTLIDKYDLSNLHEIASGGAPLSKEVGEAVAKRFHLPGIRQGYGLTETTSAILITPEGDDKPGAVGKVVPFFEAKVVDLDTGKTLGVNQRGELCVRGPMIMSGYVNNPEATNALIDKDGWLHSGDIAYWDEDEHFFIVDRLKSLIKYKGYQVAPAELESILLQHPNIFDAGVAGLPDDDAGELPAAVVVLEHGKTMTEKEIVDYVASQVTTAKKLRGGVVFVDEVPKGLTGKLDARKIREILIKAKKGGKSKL
How it was run: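 Purified P. pyralis luciferase at 10 nM in 50 mM Tris Acetate (final), luminescence read within 5 minutes of enzyme addition to compounds. Activity normalised to PTC124 versus DMSO; concentration-response curves classed by r2, magnitude and activity.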

[13] = S16 Schwann cell PMP22 intronic element firefly luciferase assay (AID 624032); settings: S16 rat Schwann cells, PMP22 element FLuc, 24 h; series mostly up to 57.5 µM; further: nearly all actives have a fitted effect of over 30% in size
How it was run: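 Rat S16 Schwann cells stably carrying firefly luciferase driven by a PMP22 intronic element, in 10% FBS, treated 24 h at 37 C. ONE-Glo luminescence normalized to PTC124 control and DMSO (0%); curves classed by r2, magnitude and activity.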

[14] = target: Retinoic acid receptor RXR-alpha (Homo sapiens) (UniProt P19793); experiment: qHTS assay for small molecule agonists of retinoid X receptor alpha signaling (AID 588544); settings: HEK293T RXRa-UAS-bla, beta-lactamase reporter, 18 h; series mostly up to 76.7 µM
[15] = S16 Schwann cell viability assay (CellTiter-Glo assay) (AID 624031); settings: S16 rat Schwann cells viability, 24 h; series mostly up to 57.5 µM;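 further: cellular ATP luminescence as a viability measure; nearly all actives have a fitted effect of over 70% in size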
How it was run: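 Native S16 rat Schwann cells in DMEM/10% FBS without phenol red were incubated overnight, then exposed to compounds for 24 h at 37 °C/5% CO2. Viability was read as ATP luminescence (CellTiter-Glo), normalized to no-cell wells and DMSO (0%).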

[16] = S16 Schwann cell PMP22 intronic element beta-lactamase assay (AID 624044; calls by dose curve; further: nearly all actives have a fitted effect of over 15% in size); settings: S16 rat Schwann cells, PMP22 element beta-lactamase FRET, 24 h; series mostly up to 38.3 µM
How it was run: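 Beta-lactamase reporter under a PMP22 intronic regulatory element in stable S16 rat Schwann cells; 24 h compound exposure. 460 nm blue signal normalized between DMSO (0%) and potassium clavulanate, with 535 nm FRET tracking viability; curves classed by r2 and response.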

[17] = qHTS of Trypanosoma Brucei Inhibitors: LOPAC Validation (AID 624147); settings: purified enzyme assay, luminescence, 45 min; series mostly up to 57.5 µM
How it was run: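 TbPYK + substrate in 50 mM TEA pH 7.2, 100 mM KCl, 10 mM MgCl2, 0.05% BSA, 0.01% Tween-20; cpd pinned; ADP 130 uM final; 45 min RT; Kinase-Glo Plus 10 min; luminescence endpoint.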

In the case of OCCOc1ccccc1, the max response [1] is reported as 16.7% and 12.5% and -5.77%, the outcome [2] is reported as “inactive” and the Potency [3] is reported as “inactive”. For the same compound, the outcome [4] was “inactive”, the outcome [5] was “inactive” and the max response [6] was -2.94% and -12.9% and -4.25%. The outcome [7] was “inactive”, the max response [8] was -0.71% and -11.6% and -11.4% and the max response [9] was 15.3% (inactive) and -5.21% (inactive) and -13.9% (inactive). For the same compound, the activity change % (negative = inhibition) [10] was 12.7% (inactive) and 7.54% (inactive) and 6.22% (inactive), the Potency [11] was “inactive” and the Potency [12] was “inactive”. The Potency [13] was “inactive”.
With c1ccc2c(c1)Nc1ccccc1S2 the max response [1] was 32.2% and -35%, the outcome [2] was “inactive” and the Potency [3] was “inactive and 39.8 µM (active)”. For the same compound, the max response [6] was 2.15% and 8.42%, the Potency [14] was “inactive” and the outcome [7] was “inactive”. For the same compound, the max response [8] was -11.1% and -4.36%, the max response [9] was 11.2% (inactive) and 0.985% (inactive) and the activity change % (negative = inhibition) [10] was 5.64% (inactive) and -8.66% (inactive). The Potency [11] was 7.08 µM (active) and 12.6 µM (active), the Potency [15] was “inactive” and the Potency [13] was “inactive”. The Potency [16] was “inactive”.
For CC[N+]1(C)CCCC(OC(=O)C(O)(c2ccccc2)c2ccccc2)C1 (stereo not drawn), the Potency [11] was “inactive”, the Potency [12] was “inactive” and the Potency [15] was “inactive”.
With N[C@@H](Cc1ccc(Oc2cc(I)c(O)c(I)c2)c(I)c1)C(=O)O the Potency [11] was “inactive”.
With Clc1ccc(CCC(Cn2ccnc2)Sc2c(Cl)cccc2Cl)cc1 (stereo not drawn) the Potency [11] was 5.01 µM (active).
With CNCC(O)c1ccc(O)cc1 (stereo not drawn) the max response [1] was -16.7%, the outcome [4] was “inactive” and the outcome [5] was “inactive”. For the same compound, the max response [6] was 4.18%, the Potency [14] was “inactive” and the outcome [7] was “inactive”. The max response [8] was 8.32%, the max response [9] was 7.59% (inactive) and the activity change % (negative = inhibition) [10] was 3.5% (inactive). For the same compound, the Potency [11] was “inactive” and the outcome [17] was “inactive”.
With COc1ccc(Cc2nccc3cc(OC)c(OC)cc23)cc1OC the Potency [11] was “inactive”.
For CCC1C(=O)OCC1Cc1cncn1C (stereo not drawn), the Potency [11] was “inactive”.
For CC(C)(C)NCC(O)c1cc(Cl)c(N)c(Cl)c1 (stereo not drawn), the Potency [11] was “inactive”, the Potency [12] was “inactive” and the Potency [15] was “inactive”.
With N[C@@H]1C[C@H]1c1ccccc1 the Potency [11] was “inactive”.
